An excerpt weighted towards active compounds, which were near 2.8% of everything screened.
pPAFAH inh = pPAFAH (human) enzyme inhibition; recombinant pPAFAH, FP-rhodamine probe fluorescence polarization; AID 463082; inhibition, % at 3.39 µM; 330,000 compounds, 1.5% hits; Q13093;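 active = inhibition above the mean inhibition across the screen plus 3 SD, cut at about 25% in these data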;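 also: inhibitors block binding of the rhodamine activity-based probe so polarization drops; 0% = enzyme with DMSO and 100% = wells lacking pPAFAH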
PAFAH2 inh = inhibitors of human PAFAH2; Q99487; recombinant PAFAH2, FP-rhodamine activity probe, fluorescence polarization; AID 492956; inhibition, % at 3.39 µM; 340,000 compounds, 0.99% hits;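 active = inhibition above the mean over all tested compounds plus 3 SD, cut at about 30% in these data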;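 also: inhibitors block probe labeling of enzyme so polarization drops; 0% = enzyme with DMSO and 100% = wells lacking PAFAH2 protein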
PAFAH1B2 FP inh = PAFAH1B2 (human) inhibition; P68402; inhibition, % at 3.39 µM; recombinant PAFAH1B2, FP-rhodamine activity probe, fluorescence polarization; 340,000 compounds, 1.2% hits;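 active = inhibition above the mean of all tested compounds plus 3 SD, cut at about 24% in these data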;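 also: 0% = enzyme with DMSO and 100% = wells lacking PAFAH1B2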
Target sequence (P68402 whole entry, looked up): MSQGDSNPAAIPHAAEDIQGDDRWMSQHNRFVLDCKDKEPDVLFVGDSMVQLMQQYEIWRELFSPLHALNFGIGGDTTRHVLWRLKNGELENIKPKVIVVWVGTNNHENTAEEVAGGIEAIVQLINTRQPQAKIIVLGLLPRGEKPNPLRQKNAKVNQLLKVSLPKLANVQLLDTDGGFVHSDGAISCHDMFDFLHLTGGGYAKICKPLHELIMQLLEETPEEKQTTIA
PAFAH1B3 inh = PAFAH1B3 (human) inhibition | Q15102 | recombinant PAFAH1B3, FP-rhodamine probe, fluorescence polarization | inhibition, % at 3.39 µM | 340,000 compounds, 0.28% hits | AID 492972;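 active = inhibition above the screen-wide average of all tested compounds plus 3 SD, cut at about 25% in these data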;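 also: 0% = enzyme with DMSO only and 100% = wells lacking PAFAH1B3 protein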
Target sequence (Q15102 whole entry, looked up): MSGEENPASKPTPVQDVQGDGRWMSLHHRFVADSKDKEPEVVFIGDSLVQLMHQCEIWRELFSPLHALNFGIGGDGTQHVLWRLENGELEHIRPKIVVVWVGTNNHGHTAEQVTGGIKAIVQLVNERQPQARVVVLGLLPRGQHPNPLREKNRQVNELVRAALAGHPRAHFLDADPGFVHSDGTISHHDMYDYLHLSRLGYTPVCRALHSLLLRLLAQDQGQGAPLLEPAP
PME-1 inh = blocks human protein phosphatase methylesterase 1; Q9Y570; recombinant PME-1, FP-Rh probe fluorescence polarization; inhibition, % at 5.9 µM; 320,000 compounds, 0.53% hits; AID 2130;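 active = inhibition above the campaign mean of all compounds plus 3 SD, cut at about 26% in these data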;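 also: competitive labeling of PME-1 active site by serine hydrolase directed probe; 0% = PME-1 with DMSO and 100% = wells lacking PME-1 enzyme; inhibitors block probe labeling so polarization falls and inhibition rises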
Fam108B counter = counter-screen for RBBP9 inhibitors: inhibitors of mouse Fam108B | recombinant Fam108B, FP-Rh probe fluorescence polarization | inhibition, % at 9.51 µM | 300,000 compounds, 0.33% hits | AID 1947;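 active = inhibition above the screen mean inhibition plus 3 SD, computed separately per campaign, cut at about 18% in these data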;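 also: inhibitors lower polarization as less probe binds the enzyme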
PAFAH1B3 confirm = PAFAH1B3 (human) inhibition, confirmed. shares compounds with PAFAH1B3 inh. recombinant PAFAH1B3, FP-Rh activity-based probe, fluorescence polarization. inhibition, % at 3.39 µM. 390 compounds, 30% hits. AID 493032;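 active = average inhibition over triplicate runs above the hit cutoff set in the earlier primary screen, cut at about 25% in these data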;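 also: 0% = enzyme with DMSO and 100% = wells lacking PAFAH1B3 protein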
The depositor's hits bear a star.

CC(C)c1ccc(OCC(=O)NNC(=S)NC(=O)c2ccco2)c(Br)c1 was read as pPAFAH inh 9.0, PAFAH2 inh 8.4, PAFAH1B2 FP inh 17.9, PAFAH1B3 inh 26.9*, PME-1 inh 9.5, Fam108B counter 2.0 and PAFAH1B3 confirm 8.7.
[O-][n+]1c2c(c3c4non(O)c4ccc31)CCCC2 was read as pPAFAH inh 23.6, PAFAH2 inh 8.1, PAFAH1B2 FP inh 4.6, PAFAH1B3 inh 27.7*, PME-1 inh 10.5, Fam108B counter 9.2 and PAFAH1B3 confirm 16.3.
Screening O=C1CCC(=O)N1c1ccccc1OS(=O)(=O)c1ccccc1 returned pPAFAH inh 0.5, PAFAH2 inh 1.9, PAFAH1B2 FP inh 4.2, PAFAH1B3 inh 1.6, PME-1 inh 4.3 and Fam108B counter 2.0.
`COc1cc(N(C)C)ccc1C=c1c2ccccc2n2c1cc(-c1ccccc1)[n+]2C` gave PAFAH2 inh -34.0, PAFAH1B2 FP inh -21.8 and PAFAH1B3 inh -30.1.
O=C1N/C(=C\c2ccc(O)cc2)C(=O)c2ccccc21 was read as pPAFAH inh 2.6, PAFAH2 inh 2.7, PAFAH1B2 FP inh 9.5, PAFAH1B3 inh 33.4*, PME-1 inh 15.2, Fam108B counter 9.4 and PAFAH1B3 confirm 24.9.
Screening Cc1c(C#N)c(N)nc2c3c(sc12)NC(=O)CC3c1ccc(Cl)cc1 (centres undefined) returned pPAFAH inh 7.2, PAFAH2 inh 1.9, PAFAH1B2 FP inh 6.3, PAFAH1B3 inh 3.3, PME-1 inh -0.1 and Fam108B counter -2.4.
`COc1ccc(N(/N=C2\Sc3ccccc3C2=O)C(C)=O)cc1` gave PAFAH2 inh 19.4, PAFAH1B2 FP inh 22.2, PAFAH1B3 inh 54.4* and PAFAH1B3 confirm 60.3*.
CCCCOc1cccc(-c2cc(C(=O)NNC(=S)NCC)c3ccccc3n2)c1 was read as pPAFAH inh 20.7, PAFAH2 inh 7.9, PAFAH1B2 FP inh 5.1, PAFAH1B3 inh 4.0, PME-1 inh -0.5 and Fam108B counter 3.2.
For Cc1ccc(C(=O)N2CCCC(c3ccc(Cl)cc3)=N2)cc1 the results were pPAFAH inh 5.2, PAFAH2 inh -2.3, PAFAH1B2 FP inh 3.7, PAFAH1B3 inh -1.4, PME-1 inh -1.0 and Fam108B counter 2.0.
O=C(NC1=C(NC2CCS(=O)(=O)C2)C(=O)c2ccccc2C1=O)c1ccccc1 (centres undefined) was read as pPAFAH inh 7.9, PAFAH2 inh 12.7, PAFAH1B2 FP inh 12.8, PAFAH1B3 inh 66.2*, PME-1 inh 5.8, Fam108B counter 1.6 and PAFAH1B3 confirm 36.2*.
`CC(C)=CC(O)C/C(C)=C/COc1ccc2ccc(=O)oc2c1` (centres undefined) gave pPAFAH inh 7.4, PAFAH2 inh 1.5, PAFAH1B2 FP inh 7.7, PAFAH1B3 inh 5.4, PME-1 inh 8.7 and Fam108B counter -0.6.
Screening CCCC1=Nc2cc(C(=O)NCCCN3CCOCC3)ccc2Sc2ccccc21 returned pPAFAH inh 17.8, PAFAH2 inh -2.1, PAFAH1B2 FP inh 4.4, PAFAH1B3 inh 5.3, PME-1 inh 1.7 and Fam108B counter 0.6.
Cc1ccc(NC(=O)C[n+]2ccn(C3=C([O-])c4ccccc4C3=O)c2)cc1 was read as pPAFAH inh 9.7, PAFAH2 inh 5.4, PAFAH1B2 FP inh 2.8, PAFAH1B3 inh 8.1, PME-1 inh 3.0 and Fam108B counter 1.8.
Screening Cc1nn(C(C)C(=O)NC2CCCCC2)c(=O)c2nn(-c3ccccc3)c(C)c12 (centres undefined) returned pPAFAH inh 9.0, PAFAH2 inh -0.1, PAFAH1B2 FP inh 7.5, PAFAH1B3 inh 7.8, PME-1 inh 2.4 and Fam108B counter -2.1.
O=C(O)C1OC(Oc2c(-c3ccc(O)c(O)c3)oc3cc(O)cc(O)c3c2=O)C(O)C(O)C1O (centres undefined) was read as pPAFAH inh -1.9, PME-1 inh -18.5 and Fam108B counter -3.2.
`Cc1ccc(/C=N/n2c(COc3ccccc3)n[nH]c2=S)cc1` gave pPAFAH inh 3.2, PAFAH2 inh -2.9, PAFAH1B2 FP inh 9.9, PAFAH1B3 inh 5.5, PME-1 inh 8.8 and Fam108B counter 0.1.
`Cc1[nH]c2ccccc2c1/C=N/Nc1nc(N2CCCCC2)nc(N2CCCCC2)n1` gave pPAFAH inh 7.5, PAFAH2 inh -10.0, PAFAH1B2 FP inh 12.4, PAFAH1B3 inh 25.6*, PME-1 inh 3.1, Fam108B counter 5.0 and PAFAH1B3 confirm 9.0.
O=[N+]([O-])c1cc(S(=O)(=O)N2CCCC2)ccc1NN=C1CCCCC1 was read as pPAFAH inh -1.6, PAFAH2 inh -2.7, PAFAH1B2 FP inh 0.7, PAFAH1B3 inh -1.1, PME-1 inh 2.2 and Fam108B counter -2.0.
COc1ccc(C2(C)NC(=O)N(CC(=O)NC3CCCC3)C2=O)cc1OC (centres undefined) was read as pPAFAH inh -4.8, PAFAH2 inh -0.5, PAFAH1B2 FP inh -0.6, PAFAH1B3 inh 8.5 and PME-1 inh 2.3.
For CC(=O)Nc1ccc(S(=O)(=O)/N=C2\C(=O)c3ccccc3C([O-])=C2n2cc[n+](-c3ccccn3)c2)cc1 the results were pPAFAH inh 7.4, PAFAH2 inh 7.2, PAFAH1B2 FP inh 11.4, PAFAH1B3 inh 38.2*, PME-1 inh 2.9, Fam108B counter 9.2 and PAFAH1B3 confirm 18.8.
CCOC(=O)C1CCCN(C(=S)NC(=O)c2cc(Br)ccc2Cl)C1 (centres undefined) was read as PAFAH2 inh 3.0, PAFAH1B2 FP inh 0.2 and PAFAH1B3 inh 3.2.
`O=C(COC(=O)c1cc(-c2cccc3ccccc23)nc2ccccc12)NC1CCS(=O)(=O)C1` (centres undefined) gave pPAFAH inh 15.5, PAFAH2 inh 25.3, PAFAH1B2 FP inh 21.3, PAFAH1B3 inh 28.6*, PME-1 inh 42.6*, Fam108B counter 14.5 and PAFAH1B3 confirm 13.7.
Screening O=C(Cn1ncc(Cl)c(Cl)c1=O)N1CCc2ccccc21 returned PAFAH2 inh 10.2, PAFAH1B2 FP inh 0.3, PAFAH1B3 inh 27.6* and PAFAH1B3 confirm 21.9.
Screening O=C(N/N=C/c1ccccc1O)NC12CC3CC(CC(C3)C1)C2 returned pPAFAH inh 5.1, PAFAH2 inh 5.2, PAFAH1B2 FP inh 5.6, PAFAH1B3 inh 26.2*, PME-1 inh 7.2, Fam108B counter 0.4 and PAFAH1B3 confirm 21.5.
`COc1ccccc1NC(=O)CC12CC3CC(CC(Br)(C3)C1)C2` gave pPAFAH inh 0.4, PAFAH2 inh 6.4, PAFAH1B2 FP inh 14.5, PAFAH1B3 inh -1.8, PME-1 inh 0.3 and Fam108B counter -1.0.
CN(C)S(=O)(=O)c1cccc(NC(=O)c2cccc(N3C(=O)CCC3=O)c2)c1 was read as PAFAH2 inh 0.8, PAFAH1B2 FP inh -0.1 and PAFAH1B3 inh 0.2.
`Nc1cnccc1C(=O)O` gave pPAFAH inh 17.6, PAFAH2 inh 16.1, PAFAH1B2 FP inh 13.2, PAFAH1B3 inh 27.9*, PME-1 inh 5.7, Fam108B counter 8.4 and PAFAH1B3 confirm 18.6.
For CC(=C1C(=O)c2ccccc2C1=O)N1CCc2ccccc2C1 the results were pPAFAH inh 1.6, PAFAH2 inh 4.3, PAFAH1B2 FP inh 1.9, PAFAH1B3 inh 27.0*, PME-1 inh -8.2, Fam108B counter 7.4 and PAFAH1B3 confirm 9.3.

Source: PubChem
